About 83,000 compounds went through this panel and 20% of them were active in at least one assay; those are over-represented in the sample as a whole.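 Method: cells in 96-well plates; compound added at one concentration; 48 h incubation; percent growth measured; values under 10 scored active.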 A number with no mark means an inactive call. Activity calls are given as the source filed them.

Among the test systems are T-47D breast; BT-549 breast; MDA-MB-435 melanoma; SW-620 colon; MCF7 breast; HCT-116 colon; HCC-2998 colon; KM12 colon; MDA-MB-468 breast.
What all share (assay): NCI-60 one-dose screen, 48 h (100 = growth as untreated, 0 = no growth, -100 = all killed)
What all share (conditions): 10 µM

For the compound `Cc1noc2c(Cc3ccccc3)nn(CC(=O)N/N=C/c3ccc(Br)cc3)c(=O)c12`, the growth is 8.11% (active) in the assay with T-47D breast; 87.2% in the assay on BT-549 breast; 70.2% in the assay on MDA-MB-435 melanoma; 54.6% with SW-620 colon; 45.4% in the assay with MCF7 breast; 24.7% in the assay on HCT-116 colon. In addition, the results for the growth in the assay with HCC-2998 colon, in the assay with KM12 colon and in the assay with MDA-MB-468 breast were 85.3%, 73.8% and 78.1%, respectively.

For the compound `C=C1CCC2C3(C)COC(c4cccc(F)c4)OC3CCC2(C)C1CC(O)C1=CCOC1=O` (stereo unspecified), the growth in the assay with T-47D breast is 37.9%; in the assay with BT-549 breast it was -4.37% (active); in the assay on MDA-MB-435 melanoma, 57.7%; with SW-620 colon, 6.42% (active); in the assay on MCF7 breast it was 14.2%; with HCT-116 colon it was -7.46% (active). The results for the growth in the assay with HCC-2998 colon, in the assay with KM12 colon and in the assay on MDA-MB-468 breast were 63.1%, 59.6% and 52.1%, respectively.

Regarding `COc1ccccc1C(=O)NNC(=O)CSc1nc2c(c(=O)[nH]1)CCCC2`, the growth with T-47D breast is 81.2%; with BT-549 breast, 101%; in the assay with MDA-MB-435 melanoma, 109%; in the assay with SW-620 colon, 112%; with MCF7 breast, 95.8%; with HCT-116 colon it was 102%. Moreover, the growth was 108% in the assay on HCC-2998 colon, 94.5% in the assay on KM12 colon and 120% in the assay on MDA-MB-468 breast.

As to `O=C1Nc2cc(Cl)ccc2/C1=C/c1cccc(OCc2ccc(Br)cc2F)c1`, the growth is 9.72% (active) in the assay on T-47D breast; 10.5% in the assay with BT-549 breast; -64.4% (active) in the assay with MDA-MB-435 melanoma; 19.5% in the assay with SW-620 colon; 5.38% (active) in the assay on MCF7 breast; 1.63% (active) in the assay with HCT-116 colon. Further, the growth with HCC-2998 colon is 26%; with KM12 colon, 1.67% (active); in the assay on MDA-MB-468 breast, -9.05% (active).

With `COc1ccc(/C(C)=N/N=C2C(=O)N(C)c3ccc(Br)cc32)cc1S(N)(=O)=O`, the growth is 52.6% with T-47D breast; 29.2% in the assay on BT-549 breast; 95.9% with MDA-MB-435 melanoma; 85.7% in the assay with SW-620 colon; 57.8% in the assay on MCF7 breast; 74.4% in the assay with HCT-116 colon. In addition, the growth in the assay on HCC-2998 colon was 98.3%; in the assay with KM12 colon it was 97.8%; in the assay on MDA-MB-468 breast, 70.2%.

For `O=C1Nc2cc(Cl)ccc2/C1=C/c1cccc(OCc2ccccc2)c1`, the growth in the assay on T-47D breast was 14.7%; in the assay on BT-549 breast it was -21.8% (active); in the assay on MDA-MB-435 melanoma, 10.5%; in the assay on SW-620 colon it was 8.71% (active); with MCF7 breast, 2.6% (active); in the assay with HCT-116 colon, 3.32% (active). The growth in the assay with HCC-2998 colon is -39% (active); with KM12 colon it was 4.45% (active); with MDA-MB-468 breast, 11.9%.

Consider `COc1ccc(NC(=O)Nc2ccc(OCC(=O)N=Nc3c(O)[nH]c4ccc([N+](=O)[O-])cc34)cc2)cc1`, for which the growth in the assay with T-47D breast is 32.6%; in the assay with BT-549 breast it was 27.5%; with MDA-MB-435 melanoma, 106%; with SW-620 colon it was 98.3%; with MCF7 breast it was 38.2%; with HCT-116 colon it was 85.6%. The growth in the assay on HCC-2998 colon is 66.6%; in the assay with KM12 colon, 18%; in the assay on MDA-MB-468 breast, 30.2%.

For the compound `CC(=O)Nc1ccc(-n2cnc3cc(-c4ccc(O)cc4)ccc32)cc1F`, the growth was 29.9% with T-47D breast; 60.3% with BT-549 breast; -25.7% (active) with MDA-MB-435 melanoma; 28.2% with SW-620 colon; 26.3% with MCF7 breast; 13.9% in the assay on HCT-116 colon. For the same compound, the growth was 33.3% in the assay on HCC-2998 colon, 4.96% (active) with KM12 colon and -12.3% (active) in the assay with MDA-MB-468 breast.

Turning to `O=c1[nH]c2ccccc2cc1CSc1ccc(Nc2nccc(-c3ccc4c(c3)OCO4)n2)cc1`, the growth in the assay on T-47D breast was 75.5%; in the assay with BT-549 breast, 65.5%; with MDA-MB-435 melanoma it was 93.6%; in the assay with SW-620 colon, 80.6%; in the assay with MCF7 breast, 56%; in the assay on HCT-116 colon, 84.1%. In addition, the growth with HCC-2998 colon is 95.5%; in the assay on KM12 colon, 74.2%; in the assay on MDA-MB-468 breast, 72.5%.

On to `CC(=O)NNc1ccc2nnc(-c3ccc(Br)cc3)n2n1`, for which the growth was 84.2% in the assay on T-47D breast; 90.2% in the assay with BT-549 breast; 94.6% with MDA-MB-435 melanoma; 102% in the assay on SW-620 colon; 87.8% with MCF7 breast; 101% in the assay on HCT-116 colon. For the same compound, the growth in the assay with HCC-2998 colon was 109%; in the assay with KM12 colon, 105%; with MDA-MB-468 breast, 97.4%.

As to `COc1ccc2ncc(C#Cc3cncc(C(=O)Nc4ccc(CN5CCN(C)CC5)c(C(F)(F)F)c4)c3)n2n1`, the growth is 61.8% in the assay with T-47D breast; -75.7% (active) with BT-549 breast; -89.6% (active) in the assay with MDA-MB-435 melanoma; -72.4% (active) with SW-620 colon; -71.7% (active) with MCF7 breast; -43.6% (active) in the assay with HCT-116 colon. For the same compound, the results for the growth in the assay with HCC-2998 colon, with KM12 colon and in the assay on MDA-MB-468 breast were -95.8% (active), -95% (active) and -91.1% (active), respectively.

With `O=C1CCC(N2Cc3cc(CC(=O)Nc4ccc(N5CCCCC5)cc4)ccc3C2=O)C(=O)N1` (stereo unspecified), the growth in the assay on T-47D breast is 14.1%; with BT-549 breast, -9.03% (active); in the assay with MDA-MB-435 melanoma, 70.5%; in the assay on SW-620 colon it was 24%; in the assay with MCF7 breast, 59.7%; with HCT-116 colon, 102%. Moreover, the growth in the assay with HCC-2998 colon is 34.7%; in the assay on KM12 colon, 41.1%; in the assay with MDA-MB-468 breast it was -16.4% (active).

For the compound `COc1ccccc1[C@H]1C(C(=O)c2ccc(Cl)cc2)C2(N[C@@H]1c1ccccc1)C(=O)Nc1ccccc12` (stereo partly specified), the growth was 6.01% (active) in the assay with T-47D breast; -22.7% (active) in the assay with BT-549 breast; -58.7% (active) in the assay on MDA-MB-435 melanoma; 5.84% (active) in the assay with SW-620 colon; -11.1% (active) in the assay with MCF7 breast; 0.0933% (active) in the assay with HCT-116 colon. The growth with HCC-2998 colon is -51.1% (active); in the assay on KM12 colon it was -13.5% (active); in the assay with MDA-MB-468 breast, -29.6% (active).

Regarding `COc1ccc(Nc2nc(N)n(Cc3cccc(Br)c3)n2)cc1`, the growth in the assay with T-47D breast is 13.4%; with BT-549 breast, -8.47% (active); in the assay on MDA-MB-435 melanoma it was -18.2% (active); in the assay on SW-620 colon, 18.3%; with MCF7 breast it was 1.86% (active); in the assay with HCT-116 colon, 12%. For the same compound, the growth in the assay on HCC-2998 colon is -13.1% (active); in the assay with KM12 colon, 1.74% (active); in the assay with MDA-MB-468 breast, -12.3% (active).

For the compound `CCOC(=O)C1=C(N)N(c2ccccc2)C2=C(C(=O)CC(C)(C)C2)C1c1ccc(Cl)cc1` (stereo unspecified), the growth in the assay on T-47D breast is 29.5%; in the assay with BT-549 breast, 43.2%; in the assay on MDA-MB-435 melanoma it was 22%; with SW-620 colon, 27.9%; in the assay with MCF7 breast it was 17.4%; in the assay on HCT-116 colon it was 18.7%. For the same compound, the growth is 42.9% in the assay with HCC-2998 colon, 17.9% in the assay on KM12 colon and 33.2% in the assay on MDA-MB-468 breast.

For `CC(C)C1=C[C@@]23CC[C@@H]4[C@](C)(CCC[C@]4(C)C(=O)NCc4ccccc4)[C@H]2C[C@@H]1[C@H]1C(=O)OC(=O)[C@H]13`, the growth in the assay on T-47D breast is 56%; in the assay with BT-549 breast it was 69.6%; with MDA-MB-435 melanoma it was 49.6%; in the assay on SW-620 colon, 54.2%; in the assay with MCF7 breast it was 13.2%; in the assay on HCT-116 colon it was 23.1%. Also, the growth in the assay on HCC-2998 colon was 53.8%; with KM12 colon it was 24.9%; in the assay with MDA-MB-468 breast, 41.5%.

Turning to `CNCc1cccc2c1OCCCCCC[C@@](C)(O)CC1(CC1)S(=O)(=O)c1ccc(cc1)-c1cnc(N)c(n1)C(=O)N2`, the growth with T-47D breast is 33.7%; in the assay on BT-549 breast it was -75.2% (active); in the assay with MDA-MB-435 melanoma it was -95.2% (active); with SW-620 colon, -84.6% (active); in the assay on MCF7 breast, -90% (active); with HCT-116 colon, 0.182% (active). The growth is -100% (active) in the assay with HCC-2998 colon, -68.7% (active) in the assay with KM12 colon and -98% (active) in the assay with MDA-MB-468 breast.

On to `CCCn1c(=O)c2[nH]c(-c3ccc(OCc4nc5ccc(C#N)cc5[nH]4)cc3)nc2n(CCC)c1=O`, for which the growth with T-47D breast is 35.7%; in the assay on BT-549 breast it was 92.6%; in the assay with MDA-MB-435 melanoma it was 97.5%; with SW-620 colon, 80.5%; in the assay on MCF7 breast, -48.9% (active); with HCT-116 colon, 58.2%. The results for the growth in the assay with HCC-2998 colon, in the assay with KM12 colon and in the assay on MDA-MB-468 breast were 95.3%, 75.5% and 65.9%, respectively.

Consider `Cc1ccc2nc3c(nc2c1)c1cc(I)ccc1n3CCN(C)C`, for which the growth in the assay on T-47D breast was 44.8%; with BT-549 breast, 60.2%; in the assay with MDA-MB-435 melanoma, 13.7%; in the assay with SW-620 colon, 15.9%; in the assay with MCF7 breast, -4.43% (active); in the assay on HCT-116 colon, 9.81% (active). Besides, the growth was -15.6% (active) in the assay with HCC-2998 colon, 21.1% in the assay with KM12 colon and 5.08% (active) with MDA-MB-468 breast.

These data come from PubChem BioAssay (NCI).
